Test results: PubChem BioAssay (EPA / NIEHS)
Active and inactive are the calls of the source. Rule for the calls: active = hit-call score of the fitted dose curve at least 0.9, where 1 is the maximum; inactive = score below 0.9.

Key:
Details in all cases: mRNA level, 48 h; actives raise or lower the signal
[1] = read-out: growth arrest and DNA damage 45 (GADD45B), GADD45B (gene 4616); assay: LTEA_HepaRG_GADD45B: Life Technologies and Expression Analysis (LTEA) Assay for growth arrest and DNA damage 45 (GADD45B) using HepaRG (AID 2283461)
In short: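 HepaRG, ~100,000 cells/well, 48 h plating; serum-free induction medium; cpd 100 uM top, half-log x8, 0.5% DMSO, duplicate, 48 h; lysis in RLT, RNA isolation, qRT-PCR; norm ACTB/GAPDH/POLR2A; bidirectional fit vs DMSO.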

[2] = read-out: ABC Transporter (ABCC3), ABCC3 (gene 8714); assay: LTEA_HepaRG_ABCC3: Life Technologies and Expression Analysis (LTEA) Assay for ABC Transporter (ABCC3) using HepaRG (AID 2283462)
In short: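 Human HepaRG, 48 h dosing, 8-pt half-log series from 100 uM, 0.5% DMSO vehicle, duplicates. ABCC3 mRNA by TaqMan qRT-PCR, housekeeping-normalized; bidirectional curve fit vs DMSO.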

[3] = read-out: ABC Transporter (ABCB11), ABCB11 (gene 8647); assay: LTEA_HepaRG_ABCB11: Life Technologies and Expression Analysis (LTEA) Assay for ABC Transporter (ABCB11) using HepaRG (AID 2283463)
In short: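 Differentiated human HepaRG cells in serum-free induction medium, dosed in duplicate for 48 h. Eight-point half-log series from 100 uM in 0.5% DMSO; ABCB11 mRNA by qRT-PCR, normalized to ACTB, GAPDH, POLR2A, fitted bidirectionally versus DMSO.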

[4] = read-out: ABC Transporter (ABCC2), ABCC2 (gene 1244); assay: LTEA_HepaRG_ABCC2: Life Technologies and Expression Analysis (LTEA) Assay for ABC Transporter (ABCC2) using HepaRG (AID 2283464)
In short: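 HepaRG, 48 h post-plating; serum-free induction medium; cpd 8-pt, 100 uM top, half-log, 0.5% DMSO, duplicate, 48 h. Readout: ABCC2 mRNA by qRT-PCR, norm. ACTB/GAPDH/POLR2A. Bidirectional fit vs DMSO baseline.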

[5] = read-out: Broad substrate specificity ATP-binding cassette transporter ABCG2 (Homo sapiens) (UniProt Q9UNQ0); assay: LTEA_HepaRG_ABCG2: Life Technologies and Expression Analysis (LTEA) Assay for ABC Transporter (ABCG2) using HepaRG (AID 2283465)
In short: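 Differentiated HepaRG cells were exposed for 48 h in serum-free induction medium to 8 half-log concentrations, top 100 uM, in 0.5% DMSO. ABCG2 mRNA was measured by qRT-PCR, normalized to ACTB, GAPDH and POLR2A, with bidirectional fitting versus DMSO.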

[6] = read-out: ATP-citrate lyase (ACLY), ACLY (gene 47); assay: LTEA_HepaRG_ACLY: Life Technologies and Expression Analysis (LTEA) Assay for ATP-citrate lyase (ACLY) using HepaRG (AID 2283466)
In short: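 Differentiated HepaRG cells exposed 48 h in serum-free induction medium to eight half-log concentrations up to 100 uM in 0.5% DMSO, duplicates. Transcript measured by Fluidigm TaqMan qRT-PCR, normalized to ACTB, GAPDH, POLR2A; bidirectional fit versus DMSO.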

[7] = read-out: Peroxisomal acyl-coenzyme A oxidase 1 (ACOX1) gene, ACOX1 (gene 51); assay: LTEA_HepaRG_ACOX1: Life Technologies and Expression Analysis (LTEA) Assay for Peroxisomal acyl-coenzyme A oxidase 1 (ACOX1) gene using HepaRG (AID 2283467)
In short: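 HepaRG cells, plated 48 h then switched to serum-free induction medium, were exposed in duplicate for 48 h to 8-point half-log concentrations up to 100 uM in 0.5% DMSO. ACOX1 mRNA was measured by qRT-PCR, normalized to ACTB/GAPDH/POLR2A, and fitted bidirectionally versus DMSO.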

[8] = read-out: Alkaline Phosphatase, Placental (ALPP) gene, ALPP (gene 250); assay: LTEA_HepaRG_ALPP: Life Technologies and Expression Analysis (LTEA) Assay for Alkaline Phosphatase, Placental (ALPP) gene using HepaRG (AID 2283468)
In short: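 HepaRG, 48 h plating then 48 h dosing, serum-free induction medium, 0.5% DMSO. 8 conc, half-log, max 100 uM, duplicates. Endpoint: ALPP transcript by qRT-PCR, housekeeping-normalized; gain or loss fitted vs DMSO.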

[9] = read-out: Bcl-2 (BAD) gene, BAD (gene 572); assay: LTEA_HepaRG_BAD: Life Technologies and Expression Analysis (LTEA) Assay for Bcl-2 (BAD) gene using HepaRG (AID 2283469)
In short: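 Differentiated HepaRG cells were exposed in duplicate in 0.5% DMSO for 48 h to eight-point half-log concentrations up to 100 uM. BAD mRNA was measured by Fluidigm TaqMan qRT-PCR, normalized to ACTB, GAPDH and POLR2A, and fitted bidirectionally against DMSO.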

[10] = read-out: Bcl-2 (BAX) gene, BAX (gene 581); assay: LTEA_HepaRG_BAX: Life Technologies and Expression Analysis (LTEA) Assay for Bcl-2 (BAX) gene using HepaRG (AID 2283470)
In short: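 HepaRG (human liver), 48 h exposure, duplicate wells. 8-pt curve, half-log from 100 uM, 0.5% DMSO. BAX transcript by TaqMan qRT-PCR; ACTB/GAPDH/POLR2A normalization; gain or loss vs DMSO baseline.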

[11] = read-out: adenosine kinase (ADK) gene, ADK (gene 132); assay: LTEA_HepaRG_ADK: Life Technologies and Expression Analysis (LTEA) Assay for adenosine kinase (ADK) gene using HepaRG (AID 2283471)
In short: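 ADK expression quantified by qRT-PCR, normalised to three housekeeping genes, after 48 h exposure of HepaRG cells to eight concentrations (top 100 uM, half-log steps, duplicate, 0.5% DMSO). Up- or down-regulation fitted relative to vehicle.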

[12] = read-out: Alpha-fetoprotein (AFP) gene, AFP (gene 174); assay: LTEA_HepaRG_AFP: Life Technologies and Expression Analysis (LTEA) Assay for Alpha-fetoprotein (AFP) gene using HepaRG (AID 2283472)
In short: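 HepaRG, single lot; 48 h post-plating -> serum-free induction medium; cpd 8-pt, 100 uM top, half-log, 0.5% DMSO, duplicate, 48 h. RNA -> qRT-PCR AFP, norm ACTB/GAPDH/POLR2A. Bidirectional fit vs DMSO.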

BCL2L11 (gene 10018) = assay: LTEA_HepaRG_BCL2L11: Life Technologies and Expression Analysis (LTEA) Assay for Bcl-2 (BCL2L11) gene using HepaRG (AID 2283473)
In short: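 Read-out is BCL2L11 transcript level by qRT-PCR, normalized to three housekeeping genes and fitted bidirectionally against 0.5% DMSO vehicle. HepaRG cells received chemicals for 48 h in serum-free induction medium, 100 uM down in half-log dilutions.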

[13] = read-out: Apolipoprotein A-V (APOA5) gene, APOA5 (gene 116519); assay: LTEA_HepaRG_APOA5: Life Technologies and Expression Analysis (LTEA) Assay for Apolipoprotein A-V (APOA5) gene using HepaRG (AID 2283474)
In short: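 Readout is APOA5 transcript level by qRT-PCR on Fluidigm dynamic arrays, normalized to three housekeeping genes. HepaRG cultures received chemicals for 48 h at up to 100 uM (half-log steps, 0.5% DMSO), with gain or loss scored relative to DMSO.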

[14] = read-out: Apoptosis regulator Bcl-2 (Homo sapiens) (UniProt P10415); assay: LTEA_HepaRG_BCL2: Life Technologies and Expression Analysis (LTEA) Assay for Bcl-2 gene using HepaRG (AID 2283475)
In short: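 HepaRG, plated 48 h then switched to serum-free induction medium; dosed 48 h, 8 conc. (max 100 uM, half-log steps), duplicate, 0.5% DMSO. Lysis in RLT, RNA isolated, TaqMan qRT-PCR for BCL2; ACTB/GAPDH/POLR2A normalisation; bidirectional fit vs DMSO.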

[15] = read-out: Bcl-2 (BID) gene, BID (gene 637); assay: LTEA_HepaRG_BID: Life Technologies and Expression Analysis (LTEA) Assay for Bcl-2 (BID) gene using HepaRG (AID 2283476)
In short: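 Transcript levels of BID, measured by qRT-PCR and normalized to three housekeeping genes, were fitted bidirectionally against DMSO controls. Cells were HepaRG, dosed 48 h at up to 100 uM.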

Caspase-3 (Homo sapiens) = Caspase-3 (Homo sapiens) (UniProt P42574); assay: LTEA_HepaRG_CASP3: Life Technologies and Expression Analysis (LTEA) Assay for cysteine-aspartic acid protease (CASP3) using HepaRG (AID 2283477)
Sequence of Caspase-3 (Homo sapiens) (P42574 whole entry, looked up): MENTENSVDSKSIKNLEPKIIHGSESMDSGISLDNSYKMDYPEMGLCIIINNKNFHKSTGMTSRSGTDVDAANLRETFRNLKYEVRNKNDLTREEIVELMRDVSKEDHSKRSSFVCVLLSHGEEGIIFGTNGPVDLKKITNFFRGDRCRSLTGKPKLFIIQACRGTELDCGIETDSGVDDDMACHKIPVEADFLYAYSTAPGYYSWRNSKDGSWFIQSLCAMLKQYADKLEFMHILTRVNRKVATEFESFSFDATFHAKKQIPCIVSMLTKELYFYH
In short: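 Read-out is CASP3 mRNA level by TaqMan qRT-PCR in human HepaRG cells after 48 h chemical exposure. Eight half-log concentrations topping at 100 uM were tested in 0.5% DMSO; gain or loss was fitted relative to DMSO.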

[16] = read-out: Cytochrome P450 (CYP24A1), CYP24A1 (gene 1591); assay: LTEA_HepaRG_CYP24A1: Life Technologies and Expression Analysis (LTEA) Assay for Cytochrome P450 (CYP24A1) using HepaRG (AID 2283478)
In short: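 HepaRG, 48 h chemical exposure, 8-pt half-log CRC from 100 uM, 0.5% DMSO vehicle, duplicates. Endpoint: CYP24A1 mRNA by Fluidigm TaqMan qRT-PCR, normalized ACTB/GAPDH/POLR2A; gain/loss fit vs DMSO.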

[17] = read-out: Cytochrome P450 (CYP1A2), CYP1A2 (gene 1544); assay: LTEA_HepaRG_CYP1A2: Life Technologies and Expression Analysis (LTEA) Assay for Cytochrome P450 (CYP1A2) using HepaRG (AID 2283479)
In short: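 CYP1A2 transcript induction or loss, quantified by Fluidigm qRT-PCR against three housekeeping genes, was fitted bidirectionally against 0.5% DMSO controls. Human HepaRG cells received eight half-log concentrations from 100 uM over 48 h.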

[18] = read-out: cysteine-aspartic acid protease (CASP8), CASP8 (gene 841); assay: LTEA_HepaRG_CASP8: Life Technologies and Expression Analysis (LTEA) Assay for cysteine-aspartic acid protease (CASP8) using HepaRG (AID 2283480)
In short: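 Differentiated HepaRG cells in serum-free induction medium, 48 h exposure, eight-point half-log series from 100 uM in 0.5% DMSO, duplicates. CASP8 mRNA by qRT-PCR, normalized to ACTB, GAPDH, POLR2A; bidirectional fit versus DMSO.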

Measured: AC50

Sequence of Apoptosis regulator Bcl-2 (Homo sapiens) (P10415 whole entry, looked up): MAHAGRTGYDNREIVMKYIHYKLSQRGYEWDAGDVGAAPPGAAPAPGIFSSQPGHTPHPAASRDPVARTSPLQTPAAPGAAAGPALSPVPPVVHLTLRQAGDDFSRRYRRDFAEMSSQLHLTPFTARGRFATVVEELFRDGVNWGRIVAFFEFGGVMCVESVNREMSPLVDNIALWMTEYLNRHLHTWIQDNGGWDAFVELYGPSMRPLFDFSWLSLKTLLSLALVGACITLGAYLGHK
Sequence of Broad substrate specificity ATP-binding cassette transporter ABCG2 (Homo sapiens) (Q9UNQ0 whole entry, looked up): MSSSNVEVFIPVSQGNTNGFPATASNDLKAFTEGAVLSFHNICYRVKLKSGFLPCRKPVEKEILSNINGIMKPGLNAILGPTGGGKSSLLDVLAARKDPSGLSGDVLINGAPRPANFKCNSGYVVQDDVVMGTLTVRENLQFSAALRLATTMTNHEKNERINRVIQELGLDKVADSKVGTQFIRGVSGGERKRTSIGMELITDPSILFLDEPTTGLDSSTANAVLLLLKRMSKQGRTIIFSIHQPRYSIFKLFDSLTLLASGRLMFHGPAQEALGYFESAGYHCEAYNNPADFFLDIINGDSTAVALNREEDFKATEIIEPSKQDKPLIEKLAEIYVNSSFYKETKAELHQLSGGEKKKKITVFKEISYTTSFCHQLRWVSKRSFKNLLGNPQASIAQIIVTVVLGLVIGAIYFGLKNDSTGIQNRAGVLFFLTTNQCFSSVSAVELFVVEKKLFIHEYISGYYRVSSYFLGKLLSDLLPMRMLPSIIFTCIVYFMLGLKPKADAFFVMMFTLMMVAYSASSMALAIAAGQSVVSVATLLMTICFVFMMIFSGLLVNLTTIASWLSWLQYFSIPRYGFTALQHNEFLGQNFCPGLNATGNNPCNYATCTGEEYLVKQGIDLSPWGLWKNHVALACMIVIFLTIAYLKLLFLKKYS

O=C1OC(=O)C2C3C=CC(C3)C12 (configuration not stated)
inactive: [1] | [2] | [3] | [4] | [5] | [6] | [7] | [8] | [9] | [10] | [11] | [12] | BCL2L11 (gene 10018) | [13] | [14] | [15] | Caspase-3 (Homo sapiens) | [16] | [17] | [18]

CNS(=O)(=O)c1cc(C(=O)N2CCC(CCN3C4CCC3CC(n3c(C)nc5ccccc53)C4)(c3cccc(F)c3)CC2)c(Cl)cc1F (configuration not stated)
active: [2] 12.5 µM | [3] 24.5 µM | [5] 17.1 µM | [6] 30.9 µM | [7] 13.3 µM | [8] 14.5 µM | [12] 24.6 µM | [13] 30.5 µM | [14] 27.4 µM | [17] 27.2 µM
inactive: [1] | [4] | [9] | [10] | [11] | BCL2L11 (gene 10018) | [15] | Caspase-3 (Homo sapiens) | [16] | [18]

O=C(O)c1cccc(Oc2ccccc2)c1
inactive: [1] | [2] | [4] | [5] | [6] | [7] | [8] | [9] | [10] | [11] | [12] | BCL2L11 (gene 10018) | [13] | [14] | [15] | Caspase-3 (Homo sapiens) | [16]
active: [17] 30 µM

CCCN(C1CCN(C(=O)C2CCNCC2)CC1)[C@@H]1CCc2ccc(OC)cc2C1
active: [2] 42.9 µM | [4] 76 µM | [5] 35.5 µM | [7] 33.1 µM | [8] 50 µM | [12] 76.2 µM | [13] 77.4 µM | [17] 84.3 µM
inactive: [1] | [6] | [9] | [10] | [11] | BCL2L11 (gene 10018) | [14] | [15] | Caspase-3 (Homo sapiens) | [16]

CC(O)CN(CCN(CC(C)O)CC(C)O)CC(C)O (configuration not stated)
inactive: [1] | [2] | [3] | [4] | [5] | [6] | [7] | [8] | [11] | [12] | BCL2L11 (gene 10018) | [13] | [15] | Caspase-3 (Homo sapiens) | [16]
active: [9] 12.2 µM | [14] 12.7 µM | [17] 50 µM

Nc1cccc(N)c1
active: [17] 33 µM
inactive: [1] | [2] | [4] | [5] | [6] | [7] | [8] | [9] | [10] | [11] | [12] | BCL2L11 (gene 10018) | [13] | [14] | [15] | Caspase-3 (Homo sapiens) | [16]

Nc1nc2ncc(CNc3ccc(C(=O)N[C@@H](CCC(=O)O)C(=O)O)cc3)nc2c(=O)[nH]1
inactive: [1] | [2] | [3] | [4] | [5] | [6] | [7] | [8] | [9] | [10] | [11] | [12] | BCL2L11 (gene 10018) | [13] | [14] | [15] | Caspase-3 (Homo sapiens) | [16] | [17] | [18]
